Assay results taken from PubChem BioAssay (Tox21).
Inconclusive results are not listed. Active and inactive are the calls of the source. Unless noted, the call rests on the fitted dose curve; in most records, active means well fitted curve in the direction sought with a large enough effect in the repeat runs; inconclusive means weak or mixed curves; inactive means no such curve, though single readings can be large; an effect the other way counts as inactive or inconclusive.

Legend:
[1] = qHTS assay for small molecule agonists of the p53 signaling pathway (AID 651631; calls by dose curve; further: nearly all actives have a fitted effect of over 15% in size)
Procedure, shortened: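 We treat p53RE-bla HCT-116 cells with compounds for 16 h at 37 °C, add LiveBLAzer B/G FRET substrate for 2 h at room temperature, and measure fluorescence intensity.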

[2] = qHTS assay for small molecules that induce genotoxicity in human embryonic kidney cells expressing luciferase-tagged ATAD5 (AID 651632); further: nearly all actives have a fitted effect of over 15% in size
Procedure, shortened: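 Concentration-response screen for ATAD5 upregulation in HEK293T luciferase reporter cells; 16 hr treatment at 37C, then luminescence after 30 min with Amplite at room temperature.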

[3] = qHTS assay for small molecule agonists of the p53 signaling pathway - cell viability (AID 651633; calls by dose curve;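 further: p53RE-bla HCT reporter cells with a stable beta-lactamase p53 reporter; series mostly up to about 83 µM; nearly all actives have a fitted effect of over 30% in size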)
Procedure, shortened: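 p53RE-bla cells were treated with compound for 16 hours at 37 C. Cytotoxicity was then measured as CellTiter-Glo luminescence after 30 min at room temperature.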

[4] = qHTS assay for small molecules that induce genotoxicity in human embryonic kidney cells expressing luciferase-tagged ATAD5 - cell viability (AID 651634; calls by dose curve; further: nearly all actives have a fitted effect of over 25% in size; further: potency means the concentration at half of the fitted maximal effect)
Procedure, shortened: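 15.5 hr compound or vehicle exposure of HEK293T cells expressing luciferase-tagged ATAD5 at 37C; live-cell protease activity is read by fluorescence after 30 min of CellTiter-Fluor.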

[5] = qHTS assay for small molecule disruptors of the mitochondrial membrane potential - cell viability (AID 720634; calls by dose curve;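 further: human HepG2 liver cancer cells; series mostly up to about 83 µM; nearly all actives have a fitted effect of over 20% in size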)
Procedure, shortened: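 In this qHTS format, HepG2 cells plated overnight were pinned with compound, incubated 1 hr, and assayed for ATP luminescence with CellTiter-Glo after m-MPI dye addition.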

[6] = qHTS assay to test for compound auto fluorescence at 535 nm (green) in HepG2 cells (AID 720675)
[7] = qHTS assay to test for compound auto fluorescence at 460 nm (blue) in HEK293 cells (AID 720678)
Procedure, shortened: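 Intrinsic compound fluorescence is recorded in live HEK293 cultures after overnight incubation at 37C, 5% CO2, using excitation 405 nm and emission 460 nm. Values are referenced to triamterene.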

[8] = qHTS assay to test for compound auto fluorescence at 590 nm (red) in HEK293 cells (AID 720679)
Procedure, shortened: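 Red autofluorescence, HEK293 cells: 2,000 cells/well; attach 4-5 hr 37C; add 23 nL cpd or DMSO; incubate o/n 37C 5% CO2; read Ex540/Em590; Rose Bengal sodium reference.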

[9] = qHTS assay to test for compound auto fluorescence at 535 nm (green) in HEK293 cells (AID 720680)
[10] = qHTS assay to test for compound auto fluorescence at 460 nm (blue) in HEK293 cell free culture (AID 720681)
Procedure, shortened: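 Compounds were added to cell-free DMEM with 10% FBS and fluorescence read directly. The blue channel used 405 nm excitation and 460 nm emission, with triamterene as the reference fluorophore.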

[11] = qHTS assay to test for compound auto fluorescence at 535 nm (green) in HEK293 cell free culture (AID 720682)
Procedure, shortened: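 Green-channel intensity (Ex/Em 485/535 nm) was recorded from compound-treated wells containing only DMEM with 10% FBS. Fluorescein provided the equivalency standard.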

[12] = qHTS assay to test for compound auto fluorescence at 590 nm (red) in HEK293 cell free culture (AID 720683)
Procedure, shortened: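 Cell-free wells of DMEM with 10% FBS received compound, and intrinsic fluorescence was read at excitation/emission 540/590 nm. Values expressed as equivalence to Rose Bengal sodium.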

[13] = qHTS assay to test for compound auto fluorescence at 590 nm (red) in HepG2 cell free culture (AID 720684)
Procedure, shortened: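 Rose Bengal sodium served as the reference for red signal. Test compounds were dispensed into serum-containing MEM (10% FBS) without cells, and plates were read at 540/590 nm.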

[14] = qHTS assay to test for compound auto fluorescence at 460 nm (blue) in HepG2 cell free culture (AID 720685)
Procedure, shortened: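 Cell-free plates of MEM plus 10% FBS received 23 nL compound or DMSO vehicle; blue-channel (405/460 nm) intensity scored against triamterene as reference fluorophore.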

[15] = qHTS assay to test for compound auto fluorescence at 535 nm (green) in HepG2 cell free culture (AID 720686)
[16] = qHTS assay to test for compound auto fluorescence at 460 nm (blue) in HepG2 cells (AID 720687)
Procedure, shortened: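 HepG2 cells in MEM with 10% FBS, attached overnight at 37 C, were exposed to compound or DMSO for 1 hr at 37 C, 5% CO2. Blue fluorescence was read at 405/460 nm, with triamterene as reference fluorophore.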

[17] = molecular target: Glucocorticoid receptor (Homo sapiens) (UniProt P04150); experiment: qHTS assay to identify small molecule agonists of the glucocorticoid receptor (GR) signaling pathway (AID 720691; active means well fitted activation curve with a large enough effect in the signal ratio in the repeat runs, not every such curve was filed as active; the % refers to the signal ratio)
Procedure, shortened: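 Measures GR pathway activation through a GRE-beta-lactamase reporter stably integrated in HeLa cells, with 18 h compound treatment at 37 C and fluorescence detection using a FRET substrate.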

[18] = molecular target: Glucocorticoid receptor (Homo sapiens) (UniProt P04150); experiment: qHTS assay to identify small molecule antagonists of the glucocorticoid receptor (GR) signaling pathway (AID 720692; active means well fitted inhibition curve with a large enough effect in the signal ratio in the repeat runs, not every such curve was filed as active; the % refers to the signal ratio)
Procedure, shortened: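 Tox21 10K library screened in concentration-response for blockade of dexamethasone (5 nM final)-induced GRE-bla reporter activity in HeLa cells; 18 h treatment, fluorescence read.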

[19] = qHTS assay for small molecule disruptors of the mitochondrial membrane potential (AID 720635)
Procedure, shortened: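 HepG2 cells exposed to compound 1 hr at 37C, then Mito-MPS dye 30 min. Ratio read of aggregate (540/590 nm) versus monomer (490/535 nm) fluorescence.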

[20] = qHTS assay to test for compound auto fluorescence at 590 nm (red) in HepG2 cells (AID 720674)
Procedure, shortened: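 HepG2 cells, 2,000 per well in MEM with 10% FBS, attached overnight at 37 C, then got 23 nL compound or DMSO. After 1 hr at 37 C, 5% CO2, red fluorescence was read at 540/590 nm against Rose Bengal sodium as reference.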
On the % scale 0 is the no-effect control and ±100 the full control effect.

Glucocorticoid receptor (Homo sapiens), sequence (P04150 whole entry, looked up): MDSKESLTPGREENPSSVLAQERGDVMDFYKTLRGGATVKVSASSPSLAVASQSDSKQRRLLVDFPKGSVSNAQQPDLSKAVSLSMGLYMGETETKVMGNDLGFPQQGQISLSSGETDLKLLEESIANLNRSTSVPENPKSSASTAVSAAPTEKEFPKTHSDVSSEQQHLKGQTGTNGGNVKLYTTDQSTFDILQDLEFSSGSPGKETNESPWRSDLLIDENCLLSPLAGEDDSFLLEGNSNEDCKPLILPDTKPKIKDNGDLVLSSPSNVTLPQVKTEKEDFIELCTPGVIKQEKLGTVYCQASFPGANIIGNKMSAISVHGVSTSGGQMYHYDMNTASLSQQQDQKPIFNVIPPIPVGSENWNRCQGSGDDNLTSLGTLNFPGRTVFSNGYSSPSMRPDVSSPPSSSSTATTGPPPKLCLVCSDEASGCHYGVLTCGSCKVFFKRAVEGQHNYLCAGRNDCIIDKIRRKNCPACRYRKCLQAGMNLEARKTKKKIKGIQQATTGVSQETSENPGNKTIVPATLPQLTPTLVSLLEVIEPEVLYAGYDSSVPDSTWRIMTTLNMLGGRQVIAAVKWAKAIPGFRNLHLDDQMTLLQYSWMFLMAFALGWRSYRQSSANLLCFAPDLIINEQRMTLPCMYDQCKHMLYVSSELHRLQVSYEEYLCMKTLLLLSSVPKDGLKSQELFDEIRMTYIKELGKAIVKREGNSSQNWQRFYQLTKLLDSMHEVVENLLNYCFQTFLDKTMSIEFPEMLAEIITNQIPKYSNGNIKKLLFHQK

CCOCCOCCOCC
inactive: outcome [1] | Potency [2] | outcome [3] | Potency [4] | outcome [5] | outcome [6] | outcome [7] | outcome [8] | outcome [9] | outcome [10] | outcome [11] | outcome [12] | outcome [13] | outcome [14] | outcome [15] | outcome [16] | Potency [17] | outcome [18]

CCOC(=O)c1ncn2c1CN(C)C(=O)c1cc(F)ccc1-2
inactive: outcome [1] | Potency [2] | Potency [4] | outcome [5] | Potency [19] | outcome [20] | outcome [6] | outcome [7] | outcome [8] | outcome [9] | outcome [10] | outcome [11] | outcome [12] | outcome [13] | outcome [14] | outcome [15] | outcome [16]

ClCCCl
inactive: outcome [1] | Potency [2] | Potency [4] | outcome [5] | Potency [19] | outcome [20] | outcome [6] | outcome [7] | outcome [8] | outcome [9] | outcome [10] | outcome [11] | outcome [12] | outcome [13] | outcome [14] | outcome [15] | outcome [16] | Potency [17] | outcome [18]

Cc1cc2cc3c(C)cc(=O)oc3c(C)c2o1
inactive: outcome [1] | Potency [2] | outcome [3] | Potency [4] | outcome [5] | fluorescence, % of fluorescein control [6] -0.0056% [at 18.6 µM] | fluorescence, % of triamterene [7] 1.9% [at 18.6 µM] | fluorescence, % of fluorescent control [8] 0.0391% [at 18.6 µM] | fluorescence, % of fluorescein [9] 0.0223% [at 18.6 µM] | fluorescence, % of fluorescent control [10] 1.37% [at 18.6 µM] | activity change [11] -0.0015% [at 18.6 µM] | fluorescence, % of fluorescent control [12] 0.147% [at 18.6 µM] | fluorescence, % of Rose Bengal [13] -0.0947% [at 18.6 µM] | fluorescence, % of fluorescent control [14] 1.64% [at 18.6 µM] | fluorescence, % of fluorescein control [15] -0.0028% [at 18.6 µM] | fluorescence, % of fluorescent control [16] 1.96% [at 18.6 µM]

Nc1nnc(-c2cccc(Cl)c2Cl)c(N)n1
inactive: outcome [1] | Potency [2] | outcome [3] | Potency [4] | outcome [20] | outcome [6] | outcome [7] | outcome [9] | outcome [10] | outcome [11] | outcome [13] | outcome [14] | outcome [15] | outcome [16]

Nc1ccc([N+](=O)[O-])c(N)c1
inactive: outcome [1] | Potency [2] | outcome [3] | outcome [5] | outcome [20] | outcome [6] | outcome [8] | outcome [9] | outcome [10] | outcome [11] | outcome [12] | outcome [13] | outcome [14] | outcome [15] | outcome [16] | Potency [17] | outcome [18]
active: Potency [4] 47.3 µM

CCCCOC(=O)c1ccccc1
inactive: outcome [1] | Potency [2] | Potency [4] | outcome [5] | Potency [19] | outcome [20] | outcome [6] | outcome [7] | outcome [8] | outcome [9] | outcome [10] | outcome [11] | outcome [12] | outcome [13] | outcome [14] | outcome [15] | outcome [16] | Potency [17] | outcome [18]

CCN1CCc2nc(N)oc2CC1
inactive: outcome [1] | Potency [2] | Potency [4] | outcome [5] | Potency [19] | outcome [20] | outcome [6] | outcome [8] | outcome [9] | outcome [10] | outcome [11] | outcome [13] | outcome [14] | outcome [15] | outcome [16] | Potency [17]

CC(=C(CCOC(=O)C(C)C)SSC(CCOC(=O)C(C)C)=C(C)N(C=O)Cc1cnc(C)nc1N)N(C=O)Cc1cnc(C)nc1N
inactive: outcome [1] | Potency [2] | Potency [4] | outcome [5] | Potency [19] | outcome [20] | outcome [6] | outcome [7] | outcome [8] | outcome [9] | outcome [10] | outcome [11] | outcome [13] | outcome [14] | outcome [15] | outcome [16] | Potency [17] | outcome [18]

CCOC(=O)[C@H](CCc1ccccc1)N[C@@H](C)C(=O)N1C(=O)N(C)C[C@H]1C(=O)O
inactive: outcome [1] | Potency [2] | Potency [4] | outcome [5] | Potency [19] | outcome [20] | outcome [6] | outcome [7] | outcome [8] | outcome [9] | outcome [10] | outcome [11] | outcome [12] | outcome [13] | outcome [14] | outcome [15] | outcome [16]

CCC(C)NC(N)=O (centres undefined)
inactive: outcome [1] | Potency [2] | outcome [3] | Potency [4] | outcome [5] | outcome [6] | outcome [7] | outcome [8] | outcome [9] | outcome [10] | outcome [11] | outcome [12] | outcome [13] | outcome [14] | outcome [15] | outcome [16]

CCCCNC1CC(C)(C)NC(C)(C)C1
inactive: outcome [1] | Potency [2] | outcome [3] | Potency [4] | outcome [5] | outcome [6] | outcome [7] | outcome [8] | outcome [9] | outcome [10] | outcome [11] | outcome [12] | outcome [13] | outcome [14] | outcome [15] | outcome [16] | Potency [17] | outcome [18]

Cc1cccc(C)c1OCC(C)N (centres undefined)
inactive: outcome [1] | Potency [2] | outcome [3] | Potency [4] | outcome [20] | outcome [6] | outcome [7] | outcome [8] | outcome [9] | outcome [10] | outcome [11] | outcome [12] | outcome [13] | outcome [14] | outcome [15] | outcome [16]

CCCOC(=O)C(C)O (centres undefined)
inactive: outcome [1] | Potency [2] | outcome [3] | Potency [4] | outcome [5] | outcome [6] | outcome [8] | outcome [9] | outcome [10] | outcome [11] | outcome [12] | outcome [13] | outcome [14] | outcome [15] | outcome [16]

CC(COC(C)(C)C)OCCCO (centres undefined)
inactive: outcome [1] | Potency [2] | Potency [4] | outcome [5] | Potency [19] | outcome [20] | outcome [6] | outcome [7] | outcome [8] | outcome [9] | outcome [10] | outcome [11] | outcome [12] | outcome [13] | outcome [14] | outcome [15] | outcome [16]

Brc1ccc(-c2ccccc2)cc1
inactive: outcome [1] | Potency [2] | outcome [3] | Potency [4] | outcome [6] | outcome [7] | outcome [8] | outcome [9] | outcome [10] | outcome [11] | outcome [13] | outcome [14] | outcome [15] | outcome [16] | Potency [17]
